S16 F2sN tox – Cell viability qHTS assay in S16 Pmp22-F2sN cells. hit rate 0.48% among 43,000. Potency, µM (titrated, usually from 57.5 µM), inactives show at the top dose activity change, negative = cytotoxicity, actives largely listed as cytotoxic. S16 Pmp22-F2sN Schwann cells viability, CellTiter-Glo, 24 h. AID 1508642, 2021; further: potency means the concentration at half of the fitted maximal effect; on the % scale 0 is the no-effect control and ±100 the full control effect; nearly all actives have a fitted effect of over 65% in size
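Viability was measured by CellTiter-Glo luminescence (15 min, room temperature). This followed 24 h at 37 °C of compound exposure (23 nL pin transfer) in S16 Pmp22-F2sN Schwann cells, 500-1,000 per well.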
p53null 32C kill – qHTS Screen for Compounds that Selectively Target Cancer Cells with p53 Mutations: Cytotoxicity of p53 Null Cells at the Permissive Temperature; H1299-neo p53 null cells, ATP luminescence, 24 h, 32C; AID 903, 2007; Potency, µM (top dose mostly 46.1 µM), inactives show at the top dose activity change, negative = cytotoxicity, actives largely listed as cytotoxic; hit rate 0.62% among 55,000;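 further: potency means the concentration at half of the fitted maximal effect; 0% = DMSO only and -100% = full killing by 100 µM tamoxifen; nearly all actives have a fitted effect of over 55% in size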
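Overnight 37C seeding (600 cells/well) of H1299-neo preceded a 24 hr, 32C exposure to compounds up to 46 uM. ATP levels, read by luminescence after 20 min at RT, indicated surviving cells.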
SKOV3 invasion – Primary qHTS assay for Inhibitors of ovarian cancer metastasis using an organotypic tumor microenvironment (TME) model; SKOV3ip1-GFP adhesion/invasion on 3D omental model, fluorescence; Potency, µM (top dose mostly 45.8 µM), without a hit: at the highest dose activity change, negative = inhibition, usual class: inhibitors; hit rate 0.1% among 46,000; AID 1963576, 2024;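 further: potency means the concentration at half of the fitted maximal effect; plate controls were DMSO wells for no effect and tomatine positive control wells for full effect; nearly all actives have a fitted effect of over 65% in size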
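Adhesion/invasion was scored as fixed GFP-labeled SKOV3ip1 cell counts (488/509 nm), normalized to DMSO and tomatine controls. Cancer cells in serum-free medium, with four compound doses (0.36-46 umol/L), sat 2 hr at RT then 16 hr at 37 C on a 48 hr fibroblast/mesothelial/ECM culture.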
PMP22 txn prim – Cell-based coincidence reporter assay to measure PMP22 gene transcription in S16 Pmp22-F2sN cells - Primary screen. hit rate 2% among 43,000. S16 Pmp22-F2sN Schwann cells (luciferase reporters placed in the Pmp22 gene), FLuc/NLuc coincidence luminescence, 24 h. Potency, µM (top dose mostly 57.5 µM), inactives show at the highest dose activity change, negative = inhibition, most hits filed as inhibitors; active means clear falling dose curves in both reporters; inconclusive means both reporters move, but less clearly or upward; inactive means either reporter flat; the % is the NLuc reporter signal; further: potency means the concentration at half of the fitted maximal effect; on the % scale 0 is the no-effect control and ±100 the full control effect
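qHTS, 1536-well. Cells seeded, compounds added by pin tool, 24 h 37C. Nano-Glo reagent 1 (lysis/FLuc), 10 min RT, read; Stop&Glo, 10 min RT, read NLuc.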
mTORC1 inh – Acumen qHTS Assay for Inhibitors of the mTORC1 Signaling Pathway in MEF (Tsc2-/-, p53-/-) Cells: Sytravon. Tsc2-/- p53-/- MEF, phospho-rpS6 immunofluorescence/PI, 24 h. Potency, µM (highest dose often 38.3 µM), inactives show at the top dose activity change, negative = inhibition, hits mostly inhibitors. hit rate 0.78% among 44,000. AID 493208, 2011;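 further: potency means the concentration at half of the fitted maximal effect; plate controls were DMSO for no effect and rapamycin for full effect; nearly all actives have a fitted effect of over 50% in size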
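Readout is phospho-S6 Alexa 488 signal normalized to PI per well, reported as % active cells with thresholds set from rapamycin (7.5 nM) and DMSO controls. Cells: Tsc2-/-, p53-/- MEFs, 24 hrs compound at 37 C; PI cell number serves as viability.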
p53null 39C tox – qHTS Screen for Compounds that Selectively Target Cancer Cells with p53 Mutations: Cytotoxicity of p53 Null Cells at the Nonpermissive Temperature; hit rate 0.97% among 55,000; Potency, µM (series often up to 46.1 µM), for the others: at the highest dose activity, negative = cell killing, usual class: cytotoxic; H1299 p53-null (neo) cells, 39C, ATPlite viability, 24 h;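 further: potency means the concentration at half of the fitted maximal effect; 0% = DMSO only and -100% = full killing by 100 µM tamoxifen; nearly all actives have a fitted effect of over 50% in size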
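Following overnight plating at 37C (600 cells/well), H1299-neo or H1299-p53A138V cells are dosed up to 46 uM. Incubation lasts 24 hr at 39C before ATP detection.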
NLuc saturating – Biochemical NLuc saturation counterscreen for small molecule modulators of PMP22 gene expression - Nano-Glo assay. AID 1508638, 2021. Potency, µM (titrated, usually from 57.5 µM), without a hit: top-dose activity change, negative = inhibition, usual class: inhibitors. shares compounds with PMP22 txn prim. hit rate 4% among 690. Secreted NLuc enzyme (filtered S16 cell medium), Nano-Glo luminescence; further: potency means the concentration at half of the fitted maximal effect; on the % scale 0 is the no-effect control and ±100 the full control effect
NLuc Km ctr – Biochemical coelenterazine-based NLuc counterscreen for small molecule modulators of PMP22 gene expression - Km assay; Potency, µM (titrated, usually from 57.5 µM), for inactives: at the highest dose activity change, negative = inhibition, hits mostly inhibitors; secreted NLuc enzyme, coelenterazine luminescence, Km conditions; shares compounds with PMP22 txn prim; hit rate 5% among 690; further: potency means the concentration at half of the fitted maximal effect; on the % scale 0 is the no-effect control and ±100 the full control effect
FLuc ctr PMP22 – Biochemical FLuc counterscreen for small molecule modulators of PMP22 gene expression; purified P. pyralis FLuc, luminescence, 10 min; Potency, µM (titrated, usually from 57.5 µM), for inactives: at the top dose activity, negative = inhibition, actives largely listed as inhibitors; shares compounds with PMP22 txn prim; 690 tested, under 10 active; AID 1508640, 2021; further: % of control where 0% means no effect
Target sequence (P08659 whole entry, looked up): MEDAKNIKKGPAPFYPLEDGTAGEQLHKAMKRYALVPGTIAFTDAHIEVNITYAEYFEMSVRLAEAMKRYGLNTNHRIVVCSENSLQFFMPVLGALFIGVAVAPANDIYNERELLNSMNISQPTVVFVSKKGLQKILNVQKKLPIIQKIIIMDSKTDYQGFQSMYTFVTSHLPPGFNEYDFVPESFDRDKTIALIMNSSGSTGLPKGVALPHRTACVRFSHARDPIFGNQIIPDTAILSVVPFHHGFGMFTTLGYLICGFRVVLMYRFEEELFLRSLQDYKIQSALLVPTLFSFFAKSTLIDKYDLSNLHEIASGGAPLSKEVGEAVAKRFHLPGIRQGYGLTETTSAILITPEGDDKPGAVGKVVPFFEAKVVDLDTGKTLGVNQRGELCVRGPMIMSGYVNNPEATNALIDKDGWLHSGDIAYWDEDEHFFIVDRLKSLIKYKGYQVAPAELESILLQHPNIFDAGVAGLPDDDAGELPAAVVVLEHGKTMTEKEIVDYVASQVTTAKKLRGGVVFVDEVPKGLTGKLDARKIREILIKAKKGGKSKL
S16 F2sN tox cnf – Cell viability qHTS assay in S16 Pmp22-F2sN cells - Confirmatory screen | shares compounds with PMP22 txn prim | S16 Schwann cells viability, CellTiter-Glo ATP luminescence, 24 h | Potency, µM (titrated, usually from 57.5 µM), inactives show at the highest dose activity change, negative = viability loss, most hits filed as cytotoxic | hit rate 7% among 690 | AID 1508641, 2021; further: potency means the concentration at half of the fitted maximal effect; on the % scale 0 is the no-effect control and ±100 the full control effect
PMP22 txn conf – Cell-based coincidence reporter assay to measure PMP22 gene transcription in S16 Pmp22-F2sN cells - Confirmatory screen; AID 1508646, 2021; S16 Schwann cells Pmp22-F2sN, dual luciferase, 24 h; Potency, µM (top dose mostly 57.5 µM), for inactives: top-dose activity change, negative = inhibition, usual class: inhibitors; shares compounds with PMP22 txn prim; hit rate 22% among 690; active means clear falling dose curves in both reporters; inconclusive means both reporters move, but less clearly or upward; inactive means either reporter flat; the % is the FLuc reporter signal; further: potency means the concentration at half of the fitted maximal effect
* = called active by the depositor; i = inactive; u = inconclusive; x = no result shown. In the library only some 3.1% were active in any assay of this set; here they are far more common. Unless noted, the call rests on the fitted dose curve; in most records, active means well fitted curve in the direction sought with a large enough effect; inconclusive means small, poorly fitted or top-dose-only effect, or another doubt; inactive means no such curve, though single readings can be large; an effect the other way counts as inactive or inconclusive.

SMILES	S16 F2sN tox	p53null 32C kill	SKOV3 invasion	PMP22 txn prim	mTORC1 inh	p53null 39C tox	NLuc saturating	NLuc Km ctr	FLuc ctr PMP22	S16 F2sN tox cnf	PMP22 txn conf
CCOC(=O)C1CCN(C(=O)C2CCN(c3nnc(C)c4c(C)n(-c5ccccc5)nc34)CC2)CC1	18%	19%	i	14µM*	-5%	-4%	-10%	0%	3%	2%	-22%
COc1ccc(CN2CCN(Cc3cc(=O)oc4cc(C)ccc34)CC2)c(OC)c1OC	u	-11%	i	17µM*	u	u	-15%	5%	3%	-28%	-21%
Cc1cc(OCC(=O)Nc2c(C(=O)c3ccccc3)oc3ccccc23)cc(C)c1Cl	8%	0%	6%	-10%	8%	17%	x	x	x	x	x
Cc1c(Cl)cccc1NC(=O)CSc1ncc2c(n1)-c1ccccc1N(C)S2(=O)=O	5%	-23%	-3%	17µM*	3%	-18%	u	u	2%	6%	-44%
Cc1ccc(-n2nc3c(N4CCC(C(=O)NCCC(C)C)CC4)nnc(C)c3c2C)cc1	-27%	26%	6%	6.2µM*	-2%	u	-9%	-3%	1%	-7%	u
COc1cc(N2CCN(C)CC2)ccc1Nc1nc(N)c(C(=O)c2c(Cl)cccc2Cl)s1	x	x	8%	x	x	x	x	x	x	x	x
CCOc1ccccc1NC(=O)c1c(NCc2ccc(C)o2)sc2c1CCCCC2	-20%	0%	1%	13µM*	-10%	9%	u	u	-26%	1%	u
